# Screening results from PubChem BioAssay.
# HSV augment: HSV replication enhancement. HSV replication augmentation in cells, fold increase. maximum fold increase. 220,000 tested, 0.005% active. AID 1956; in the data active means maximum fold increase above about 1.5; inconclusive means no clear call, values can overlap the other calls; tested in PC3 cells
# HMGR II inh: blocks class II HMG-CoA reductase of Enterococcus faecalis | purified E. faecalis HMGR, NADPH absorbance 340 nm kinetic | inhibition, % at 10 µM | 190,000 tested, 0.41% active | AID 1066;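 active means inhibition above a set limit, the median over all tested compounds plus 3 SD, cut at about 9.5% in these data; inconclusive means no clear call, values can overlap the other calls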;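 further: enzyme runs in reverse so mevalonate oxidation gives rising NADPH absorbance; 0% = complete reaction with DMSO and 100% = background rate lacking mevalonate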
# Calpain2 inh: inhibitors of pig calpain II | purified calpain II, fluorogenic peptide substrate, 30 min | inhibition, % at 16 µM | 220,000 tested, 0.37% active;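 active means inhibition above about 50%, limit read from the data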
# Arbovirus anti: antivirals against arbovirus infection; 200,000 tested, 0.37% active; arbovirus infection cell-based antiviral screen; inhibition, % at 10 µM; in the data active means inhibition above about 30%
# ROMK primary: modulates human ROMK potassium channel activity | P48048 | Tet-inducible ROMK, thallium flux fluorescence; actives lie on both sides | B-score at 10 µM | 130,000 tested, 2% active | AID 1918;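 active means signal ratio slope over the read window, or its plate-corrected B-score, at least 3 SD from the plate mean, either direction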;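 further: B-score of the F/F0 ratio slope over 7 to 12 s after thallium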
# Target sequence (P48048 whole entry, looked up): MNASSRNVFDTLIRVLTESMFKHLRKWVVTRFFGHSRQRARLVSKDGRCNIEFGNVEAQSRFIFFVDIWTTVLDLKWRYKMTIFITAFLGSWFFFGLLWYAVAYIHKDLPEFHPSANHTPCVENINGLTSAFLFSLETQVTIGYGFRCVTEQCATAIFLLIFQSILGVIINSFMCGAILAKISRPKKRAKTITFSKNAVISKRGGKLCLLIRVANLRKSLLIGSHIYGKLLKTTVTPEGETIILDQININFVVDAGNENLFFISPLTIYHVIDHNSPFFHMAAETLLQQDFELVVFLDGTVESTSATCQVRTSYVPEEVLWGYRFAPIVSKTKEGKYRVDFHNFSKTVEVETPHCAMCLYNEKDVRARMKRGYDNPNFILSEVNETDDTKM
# ROMK hit retest: human ROMK channel modulation, retest confirmation; shares compounds with ROMK primary; ROMK thallium flux, fluorescence ratio; active compounds read low; normalized thallium flux (F/F0 slope) at 10 µM; 3,000 tested, 54% active;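 active means Flux at 10 µM at least 3 SD below or above vehicle control mean in one or both replicates; inconclusive means no clear call, values can overlap the other calls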
# Numbers without * were called inactive; i = inactive; ? = inconclusive; . = no result given. In the library only some 2.1% were active in any assay of this set; here they are far more common.
SMILES,HSV augment,HMGR II inh,Calpain2 inh,Arbovirus anti,ROMK primary,ROMK hit retest
CCOC(=O)C1=C(c2ccccc2)NC(N)=NC1c1ccc(OCc2ccc(C(=O)OC)cc2)cc1 (configuration not stated),i,.,-19,.,.,0.053*
CCc1ccc(NC(=S)N(CCN2CCOCC2)Cc2ccccc2F)cc1,i,-1,3,11,0.72,.
CC(C)(C)OC(=O)N1CCC(c2cc(=O)n3[nH]cc(C(=O)Nc4ccc(F)c(Cl)c4)c3n2)CC1,i,.,3,.,0.44,.
Cc1ccc(Cl)cc1N1CCN(CC(=O)Nc2ccc(CN3CCCCC3)cc2)CC1,i,8,-16,-37,-4.6*,0.054*
CC(C)(C)Nc1nc(Cl)nc(NCc2ccccc2)n1,i,.,25,.,-8.5*,0.047*
O=C(O)c1ccccc1C(=O)NCCc1c(C(=O)O)[nH]c2ccc(F)cc12,i,.,-17,.,0.11,.
Cn1cc(Cl)c(-c2n[nH]c(=S)n2-c2ccc(F)cc2)n1,i,6,-8,-2,0.021,.
N#CC1=C(N)C(C#N)(C#N)C(c2cccnc2)C2CC(c3ccccc3)CC=C12 (configuration not stated),i,5,-72,-2,.,.
Cc1ccc(C(=O)N2C(CC(=O)Nc3ccc(Cl)cc3)C(=O)NC3CCCCC32)cc1 (configuration not stated),i,-12,11,-20,.,0.067*
CC1CN(C(=O)/C(C#N)=C2\N=C(NC(=O)c3ccc(F)cc3)c3ccccc32)CC(C)O1 (configuration not stated),i,.,1,.,.,.
Cc1cccc(CN2CCN(C(=O)CCl)CC2)c1,i,-4,-5,10,.,.
O=C(N/N=C\c1c(O)ccc2ccccc12)c1ccc(S(=O)(=O)N2CCCCC2)cc1,i,-4,-212,-28,-3.8*,0.051*
CCN(CC)C(=O)CC(c1ccccc1)c1ccco1 (configuration not stated),i,-4,-28,10,.,0.084
CN1CCC(N(C)C(=O)/C(C#N)=C/c2ccc(OC(F)F)cc2)CC1,i,.,-20,.,.,0.046*
CSc1ccccc1NC(=O)COc1ccccc1C,i,2,69*,1,-1.7,.
COc1ccccc1NC(=O)c1ccccc1NS(=O)(=O)c1cccs1,i,0,-19,9,-0.53,.
CCOC(=O)C1=C(C)NC(=O)CC1c1cc(OC)c(OC)cc1Br (configuration not stated),i,-7,-10,10,-0.55,.
O=C(O)c1ccc(-c2nc(-c3cccc(C(F)(F)F)c3)cs2)cc1,i,-1,29,28,3.1*,0.087
Cc1ccc(NC2=Nc3ccccc3CC2)cc1,i,-7,-9,3,1.7,.
S=C(NCc1ccccc1)NNc1ccccc1,i,-4,-14,4,-1,.
CCCCOC(=O)Cn1c(=O)c2c(nc3n2CCCCN3c2ccc(C)cc2)n(C)c1=O,i,-3,-33,-39,.,0.061*
N=C1/C(=C\c2ccc(-c3cccc(C(=O)O)c3)o2)C(=O)N=C2SC=C(c3ccccc3)N12,i,.,-29,.,.,0.059*
Cc1ccc(N2CC(C(=O)Nc3c(C)n(C)n(-c4ccccc4)c3=O)CC2=O)cc1 (configuration not stated),i,-3,-7,1,0.38,.
COc1ccc(-n2c(-c3cnccn3)n[nH]c2=S)cc1,i,-2,8,10,.,0.086
O=C1c2nc3cc(-c4ccco4)[nH]n3c(=O)c2CN1C1CCCCC1,i,.,-313,.,.,.
SMILES,HSV augment,HMGR II inh,Calpain2 inh,Arbovirus anti,ROMK primary,ROMK hit retest
CC12COC3(P(=O)(c4ccccc4)c4ccccc4)CC1CCC23CP(=O)(c1ccccc1)c1ccccc1 (configuration not stated),i,0,-26,-12,-2.9*,0.051*
C=CCN(Cc1cn(C)nc1-c1cccc(Cl)c1)C1CCS(=O)(=O)C1 (configuration not stated),i,4,-30,5,0.027,.
Cc1cc(C)nc(SCc2cc(=O)c(OC(=O)c3cc([N+](=O)[O-])ccc3Cl)co2)n1,i,-5,-14,-4,.,.
Cc1cc2c(cc1C)N(C(=O)CSc1nncn1C)C(C)(C)c1ssc(=S)c1-2,i,2,-31,-6,-3.5*,0.064*
O=C(Nc1ccccc1C(=O)Nc1nnc(C(F)(F)F)s1)c1ccccc1Cl,i,.,20,.,.,0.061*
COc1ccc([N+](=O)[O-])cc1N/C(=N/S(=O)(=O)c1ccccc1)c1ccccc1,i,-3,33,0,-0.3,.
COCCOC(=O)/C(=C\c1cc(C(C)(C)C)c(O)c(C(C)(C)C)c1)C(C)=O,i,.,16,.,.,0.061*
CCN1CCN(CCNC(=O)c2ccc(/C=C3/Sc4ccccc4N(Cc4cccc(Cl)c4)C3=O)cc2)CC1,i,0,-48,-30,-1.3,.
Cc1ccc2c(C(=O)N3CCN(c4ccccc4)CC3)cc(-c3cccnc3)nc2c1C,i,-3,-33,-33,1.9*,0.078
